From PubChem BioAssay
Most compounds without a hit are left out; they make up all but 2% or so of the library.
PGE2 EP2 inh: EP2 receptor (human) inhibition. C6 glioma cells expressing human EP2, cAMP TR-FRET; cells stimulated with saturating PGE2. inhibition, % at 25 µM. hit rate 0.52% among 260,000. AID 1422;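 active = percent inhibition above 40 after rounding to a whole number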;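 note: rat C6 glioma host cells with rolipram phosphodiesterase inhibitor present; the protocol text gives 20 µM as final concentration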
Target sequence (P43116 whole entry, looked up): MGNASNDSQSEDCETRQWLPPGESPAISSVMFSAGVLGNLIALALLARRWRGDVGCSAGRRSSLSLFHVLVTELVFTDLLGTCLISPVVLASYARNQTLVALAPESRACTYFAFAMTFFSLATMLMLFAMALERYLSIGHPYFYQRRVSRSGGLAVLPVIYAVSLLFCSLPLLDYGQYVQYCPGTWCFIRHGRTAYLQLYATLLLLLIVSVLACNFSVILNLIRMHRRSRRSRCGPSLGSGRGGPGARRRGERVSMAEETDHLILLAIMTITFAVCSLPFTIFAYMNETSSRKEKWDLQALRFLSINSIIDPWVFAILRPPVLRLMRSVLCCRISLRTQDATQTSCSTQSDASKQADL
S1P3 antag: blocks the human S1P3 receptor. Q99500. CHO S1P3 NFAT-BLA reporter, FRET fluorescence, antagonist mode. inhibition, % at 4.98 µM. hit rate 0.27% among 170,000. AID 485;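 active = inhibition above the plate cutoff, the mean inhibition of test wells on that plate plus 3 SD, cut at about 28% in these data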;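 note: cells challenged with S1P at its EC80 of 0.8 µM; blue over green emission ratio from cleaved BLA substrate after 4 h stimulation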
EP2 modulator: modulators of human EP2 prostaglandin E2 receptor; hit rate 0.83% among 260,000; P43116; induction, % at 25 µM; EP2-expressing cells, cAMP HTRF FRET, PGE2 co-stimulation;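 active = compounds whose cAMP rise, as percent of the full-agonist control response, exceeds 60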;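 note: rat C6 glioma line stably carrying human EP2 under a CMV promoter; the protocol text gives 20 µM as final concentration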
S1P4 ag: agonists of human S1P4 receptor. activation, % at 4.98 µM. hit rate 0.35% among 220,000. S1P4-expressing cell line, agonist reporter assay. AID 1509; in the data active = activation above about 11%
S1P4 antag: blocks the human S1P4 receptor; S1P4-expressing cells, antagonist mode, reporter read-out; inhibition, % at 4.98 µM; hit rate 0.26% among 220,000; AID 1510; in the data active = inhibition above about 29%
EP2 confirm: EP2 receptor cAMP induction, counter-screens negative; shares compounds with EP2 modulator; C6 glioma EP2 cells, cAMP HTRF induction; plus low (about EC15) PGE2 agonist; calls only at 20 µM (by protocol); hit rate 47% among 1,300; AID 1080;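 active = cAMP induction above 50% in the main assay while under 30% in all four parallel counter assays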;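 note: rat C6 glioma cells stably expressing human EP2 receptor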
A number is an active result; - = inactive; . = no result shown; + = active, no number.

SMILES	PGE2 EP2 inh	S1P3 antag	EP2 modulator	S1P4 ag	S1P4 antag	EP2 confirm
CCC(Sc1nc(-c2ccccc2)c(C#N)c(=O)[nH]1)C(=O)Nc1cc(C)on1 (centres undefined)	49.6	-	75.7	-	-	-
O=C(O)COc1cccc(NC(=O)c2ccccc2)c1	-	-	95.7	-	-	+
Cc1ccc(-c2cccc(C(=O)NCc3ccccc3)n2)c2ccccc12	-	-	66	-	-	+
Cc1cc(C)n(-c2ncnc3sc4c(c23)CCC4)n1	-	.	-	.	.	.
C=CCn1c(-c2csc3ccccc23)n[nH]c1=S	-	.	-	-	-	.
O=C(Nc1ccccc1)c1nn(-c2ccccc2)c(=O)cc1C(F)(F)F	-	.	-	-	-	.
Cc1ccc(C(=O)c2cnc3ccccc3c2-c2ccccc2)cc1	-	.	92.1	-	-	+
CCC(c1nnnn1C1CCCCC1)N(Cc1ccccc1)Cc1cc2cc(C)c(C)cc2[nH]c1=O (centres undefined)	-	.	-	.	.	.
Cc1ccc(-c2cc3ccccc3nc2N2CCOCC2)cc1	-	-	73	-	-	-
Cc1[nH]n2c(=O)c3c(nc2c1-c1ccc(Cl)cc1)CCC3	-	.	-	-	-	.
CC(=O)c1nc2ccccc2n1C	-	.	-	.	.	.
C=C(C)Cn1c(NN)nc2c1c(=O)[nH]c(=O)n2C	-	.	-	.	.	.
O=C(c1cc(F)cc(F)c1)N1CCC(c2nc3sc4c(c3c(=O)[nH]2)CCCC4)CC1	.	.	-	.	.	.
Cc1ccc2nc3c(cc(C(=O)NC(C)c4ccccc4)c(=N)n3C(C)C)c(=O)n2c1 (centres undefined)	-	.	-	.	.	.
O=c1oc2c3c4c(cc2c(C(F)(F)F)c1CCN1CCOCC1)CCCN4CCC3	-	.	72.6	-	-	-
CN(C)c1nc(-c2ccccc2)c2cnn(Cc3ccccc3)c2n1	-	-	73	-	-	+
O=C(Oc1ccc(-c2nccc(-c3ccccn3)n2)cc1)c1cccc(C(F)(F)F)c1	-	.	67	-	-	-
CC(=O)c1sc2nc(-c3ccc(C)cc3)c3c(c2c1N)CCCC3	-	-	72	-	-	+
CCCCOC(=O)n1c(=S)oc2cc(Cl)ccc21	-	.	71	-	-	-
CCc1ccc(NC(=O)c2cc3sccc3n2C)cc1	-	.	-	.	.	.
COc1ccc2cc(CN(C(=O)c3cccnc3)C3CCCC3)c(=O)[nH]c2c1	-	.	-	.	.	.
C=CCOc1ccccc1CNc1ccccc1C	-	-	80.9	-	-	+
COc1cc(NC(=O)c2cnn3c(C(F)F)cc(C4CC4)nc23)c(OC)cc1Cl	-	-	-	-	-	.
COc1ccc(S(=O)(=O)N2c3cc(C)ccc3OCC2C(C)(C)C)cc1 (centres undefined)	-	.	66	-	-	+
CN(Cc1ccccc1)c1nc2c(c(=O)[nH]c(=O)n2C)n1Cc1ccccc1Cl	-	-	77	-	-	+
SMILES	PGE2 EP2 inh	S1P3 antag	EP2 modulator	S1P4 ag	S1P4 antag	EP2 confirm
C=CCc1cccc(C=Nc2cc(Br)ccc2O)c1O	-	-	66.8	-	-	+
CC(C)c1cc(=O)oc2c3c4c(cc12)CCCN4CCC3	-	-	-	-	-	+
CCOC(=O)c1cnc2c(c(C)nn2C)c1Oc1ccc(Cl)cc1	-	.	67	-	-	+
COC(=O)c1c(NC(=O)c2ccccc2N(C)S(=O)(=O)c2ccccc2)sc2c1CCCC2	-	.	-	-	-	-
CCOc1ccc(-n2c(N)c(C(=O)NCc3ccco3)c3nc4ccccc4nc32)cc1	-	.	-	-	-	.
CCN(Cc1cc(Cl)cc(C)c1O)Cc1c(O)ccc2ccccc12	-	.	-	.	.	-
CC(C)C1COC(c2cccn2Cc2ccccc2Cl)=N1 (centres undefined)	-	-	68	-	-	-
CN(Cc1ccccc1)c1nc2c(c(=O)[nH]c(=O)n2C)n1CCO	-	.	-	.	.	.
Cc1cc(C)n(-c2cc(-c3ccccc3)nc(C)n2)n1	-	-	69	-	-	-
Cc1sc(NC(=O)c2ccco2)c(CN2CCN(c3ccc(F)cc3)CC2)c1C	-	.	-	-	-	.
CC(C)CCCC(C)[C@H]1CCC2C3CC=C4C[C@@H](O)CC[C@]4(C)C3CC[C@@]21C (some centres undefined)	-	.	-	.	.	.
Cc1cc(-c2cncnc2C2CCN(C(=O)CCn3nccc3C)CC2)on1	.	.	-	.	.	.
CC[C@H](CCC(C)[C@H]1CCC2C3CCC4C[C@@H](O)CC[C@]4(C)C3CC[C@@]21C)C(C)C (some centres undefined)	-	.	-	.	.	.
